# Data published in the supplement of paper PMC6555819.
# System: PPARg:RXRa (NR concentration 180 nM, RXRa partner concentration 90 nM)
# Assay: PBM binding z-score (relative to random genomic background probes); higher = stronger binding; sequences stand for … in GC…GCGATTGACAGCGTAGAATGAAGG
# Method in brief: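 For binding z-scores, the reference was random background probes on custom Agilent 4×180K protein-binding microarrays. These arrays were incubated 1 h with ligand-free nuclear receptor dimers in PBS pH 7.4, 2% milk, 0.02% Triton X-100, 1 mM DTT, 0.2 mg/mL BSA and 0.4 mg/ml salmon testes DNA. Fluorescence was scanned after antibody detection of each partner (one per run) and regression-normalized.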
row,Sequence,PBM binding z-score
1,TCTTGTAGGTCAGCAGGTTAAGAAAGCTGGCCAA,6.77
2,TAGCCTAGGTCATTCAGGGCCCAGTATAGAAAGC,1.96
3,AATATAGGGTCACTAGGCCAGAGTAGGTACGAAT,8.45
4,CCTCCGAGGACAACAGGAGGTCAGAGCTGCCAGA,0.575
5,CCTAGCTGGTCAAGGTCACACACGCTATAGGTAC,2.76
6,ATCGAAAGGTCGTCAGGTGAGTATACAGAAAGGC,3.63
7,ATCGAAAGGTCGTGAGGTGAATATACAGAAAGGC,4.88
8,TGAATGAGGTTATAAGAGCAGGGAACGTTGCAAA,1.32
9,CCTAGTTGGCCAGGAGGTCACACACCGGATATGA,2.42
10,AGTCAAAGTTCACTAGGTAACGTCAGATTCAGCT,6.81
11,AGAACGAGGGCACGCTGAGTAGATAGCAGAGTAG,2.28
12,TCAGACAGGTGATGGTAACTCAGGTACGCAGTCG,0.601
13,CCTCGGAGGACAAGAGGAGGTCAGAGCTGCCAGA,0.27
14,ATATGTAGGTTATCGGGTAATTCAGTTTGCGCAT,5.49
15,GCTATTAGTTGAAAGCGCAACCGAATGATTCTCG,0.157
16,CGGCAAAGTTCAAGGTAACGTAACAGAAAGCAGC,3.94
17,ATACCAAGGTGATCGTGAGGTTGTTGATACTAAC,0.435
18,ACAGACAGGTGAGTGAAGGTACCTCAGCTGGACG,0.476
19,GGAACGACGGCATTCGAGTTGATAGCATGGCGAT,0.532
20,TCGCGTAGGTTACCAATGGGGCATTCAGCTTTCT,-0.342

row,Sequence,PBM binding z-score
1,TTACCAAGGTAAGCTGAGGTCGTTGATCCAACTC,-0.244
2,CCTACTGGGCCACGAAAGGTCAGTGATTCAGTGA,3.77
3,GCTTCTAGATCAAGGTTAAGAAAGACTAAGCTAA,0.749
4,ACGATTAGTTGAGACGAGGGCAACCGATAGGTTG,0.533
5,ATATGTAGGTGAGCTGGGGTCATTCAGACTAGGC,7.13
6,CCTAGTTGGTCAGGAGGTCTCACACCGGATATGA,0.469
7,CTCGAAAGGTCGTGCTCAGGTGAGGATACCAAAC,2.79
8,CCGGCTGGGGCAAGGTTACCATAACGCACAGCCA,1.04
9,CCGACTGGGGCATAAGGTTACCATAAGCCAGCCC,2.29
10,GCGACTGGGGCACAGCAGGTTACCATAAGGTTGG,1.75
11,AGTCAAAGTTAAGGACGAGGTAACGTAAAGCACG,0.85
12,CGTCCAAGGTCAACGTCAGTGAAAGAGACTCGAA,5.37
13,ACAGACAGGTGAGTGAATGTAACTCAGCTGGACG,0.779
14,GCTGCTAGGTCAACTGATGGTCAGATAAAGCTCG,3.29
15,TGAATGAGGTTATAGGATCAGGGAACGTTGCAAA,2.06
16,TAGTCTAGGTCATTGGGCCAGTATAGTACGCATC,5.91
17,CCAACTGGGCCAAAGGTCATTGATTCCAATGCTC,12.4
18,AGCCAAAGTTCATCTAGGTAACGTAAGATATGCT,5.36
19,TCATATAGGTCATACAGGTGAAAGTCGGCATCTA,7.05
